Source: PubChem BioAssay (National Center for Advancing Translational Sciences (NCATS))
A selection: hits, their analogues and other compounds. The true share with any hit is near 0.96%.
Rhodamine fluor: compound fluoresces in the rhodamine spectral region | Rhodamine-region fluorescence, 547/598 nm, Tris buffer; hits give high values | max dye-equivalent concentration, M | 59,000 compounds, 0.05% hits | AID 594; in the data active means max dye-equivalent concentration above about 11 nM; inconclusive means between about 1.1 nM and that limit
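A six-point rhodamine series on each plate calibrates the signal. Compounds sit in 100 mM Tris (pH 8.0) for 15 min at ambient temperature before imaging through 547 nm/598 nm filters.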
A488 autofl: compound fluoresces in the A488 spectral region | AID 591 | compound autofluorescence, A488 spectral region, dye equivalency; Compound Type: qHTS ECL - MLSMR | 59,000 compounds, 0.1% hits | max dye equivalency, M
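Autofluorescence read at ex 480/em 540 nm after 15 min RT in 100 mM Tris pH 8.0; compound signal normalized to A488 standard series on each plate, reported as dye-equivalent concentration at each test concentration.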
TexasRed autofl: compound fluoresces in the Texas Red spectral region; Compound fluorescence, Texas Red channel, 547/618 nm; hits give high values; 59,000 compounds, 0.06% hits; max dye-equivalent concentration, M; AID 587; in the data active means max dye-equivalent concentration above about 10 nM; inconclusive means between about 1.1 nM and that limit
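Texas Red-region profiling: compounds in 100 mM Tris pH 8.0 were read at 547/618 nm after 15 min at room temperature. Intensities were normalized against a six-point Texas Red standard series to give dye-equivalent concentration.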
Fluorescein autfl: compound fluoresces in the fluorescein spectral region; max fluorescein-equivalent concentration, M; 59,000 compounds, 0.91% hits; Compound autofluorescence, 480/540 nm, fluorescein-equivalent; hits give high values; AID 593; in the data active means max fluorescein-equivalent concentration above about 10 nM; inconclusive means between about 1.1 nM and that limit
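Read-out is intrinsic compound fluorescence at 480/540 nm (excitation/emission), expressed as dye-equivalent concentration using a fluorescein standard series run on every plate. Compounds sat 15 min at room temperature in 100 mM Tris, pH 8.0.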
A647 fluor: compound autofluorescence in A647 spectral region. Compound fluorescence, A647 channel (570/671 nm), Tris buffer. max dye-equivalent concentration, M. 59,000 tested, under 10 active. AID 592
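Compound fluorescence was measured in 100 mM Tris buffer, pH 8.0, after 15 min at room temperature, using 570 nm excitation and 671 nm emission filters. Signal was normalized to a per-plate Alexa 647 standard curve and expressed as dye-equivalent concentration at each compound concentration.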
Resorufin autofl: compounds fluorescent in resorufin spectral region; AID 588; Compound fluorescence, resorufin region 547/598 nm, buffer; hits give high values; 59,000 compounds, 0.04% hits; max dye-equivalent concentration, M
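Read-out: intrinsic compound fluorescence at ex 547/em 598 nm after 15 min at RT in pH 8.0 Tris (100 mM). Values expressed as resorufin-equivalent concentration from per-plate standard series.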
Large screens that a line does not name were inactive; ! = repeats disagree. Unless noted, how the calls were made is not given here.

C[C@@]12CC[C@H](O)C[C@@H]1CC[C@H]1[C@H]2C[C@@H](O)[C@]2(C)[C@@H](C3=CC(=O)OC3)CC[C@@]12O	none
CC(C)[C@@]1(NC(=O)[C@H]2C[C@H]3c4cccc5[nH]cc(c45)C[C@@H]3N(C)C2)O[C@]2(O)[C@H]3CCCN3C(=O)[C@H](Cc3ccccc3)N2C1=O	Fluorescein autfl inconclusive
COCCOC(=O)c1c(N)n(Cc2ccc(OC)cc2)c2nc3ccccc3nc12	TexasRed autofl inconclusive
CC[C@@H](CO)NC(=O)[C@@H]1C=C2c3cccc4c3c(cn4C)C[C@H]2N(C)C1	A488 autofl inconclusive, Fluorescein autfl 4.8e-08M
COCCOC(=O)c1c(N)n(Cc2ccco2)c2nc3ccccc3nc12	A488 autofl inconclusive, Fluorescein autfl 4.3e-08M
CC(C)OC(=O)c1c(N)n(Cc2ccco2)c2nc3ccccc3nc12	A488 autofl inconclusive, Fluorescein autfl 3.6e-08M
CCN(CC)C(=O)N[C@@H]1C=C2c3cccc4[nH]cc(c34)C[C@@H]2N(C)C1	TexasRed autofl inconclusive, Fluorescein autfl 1.3e-08M!
COc1ccc(Cn2c(N)c(C(=O)NCc3ccco3)c3nc4ccccc4nc32)cc1OC	Fluorescein autfl inconclusive
CO[C@@H](C)[C@](O)(C(=O)OC1=CCN2CC[C@H](O)[C@H]12)C(C)C	Fluorescein autfl inconclusive
CCn1nc(-c2ccccc2)nc2c(=O)n(C)c(=O)nc1-2	A488 autofl 1.1e-08M, Fluorescein autfl 1.8e-07M
CN1C[C@@H](CS(=O)(=O)N(C)C)C[C@H]2c3cccc4c3c(cn4C)C[C@@H]21	TexasRed autofl inconclusive, Fluorescein autfl 1.9e-08M
Cn1c(=O)c2nncnc2n(C)c1=O	Fluorescein autfl 1.1e-08M
CC[C@H](CO)NC(=O)[C@H]1C=C2c3cccc4[nH]cc(c34)C[C@@H]2N(C)C1	Fluorescein autfl 2.1e-08M
CCN1C[C@@]2(COC(=O)c3ccccc3N3C(=O)C[C@H](C)C3=O)CC[C@H](OC)[C@@]34[C@@H]5CC6[C@@H](OC)C[C@@](O)([C@H]5[C@H]6OC)C(O)([C@@H]13)[C@@H](OC)[C@H]24	none
O=c1cccc2n1C[C@@H]1C[C@H]2CN2CCCC[C@H]12	none
C[C@@H]1O[C@H](O[C@H]2C[C@@H](O)[C@]3(CO)[C@H]4[C@H](O)C[C@]5(C)[C@@H](C6=CC(=O)OC6)CC[C@@]5(O)[C@H]4CC[C@]3(O)C2)[C@@H](O)[C@H](O)[C@H]1O	none
N[C@H](Cn1oc(=O)[nH]c1=O)C(=O)O	Fluorescein autfl inconclusive
CN1C[C@H](CNC(=O)OCc2ccccc2)C[C@@H]2c3cccc4c3c(cn4C)C[C@H]21	A488 autofl inconclusive, Fluorescein autfl 4.7e-08M
CN(C)[C@@H]1C(=O)C(C(N)=O)=C(O)[C@]2(O)C(=O)C3=C(O)c4c(O)cccc4[C@@](C)(O)[C@@H]3C[C@@H]12	none
CCOC(=O)c1ccc(NC(=O)c2c(O)[nH]c(=O)[nH]c2=O)cc1	Rhodamine fluor inconclusive, A488 autofl 2.3e-06M, TexasRed autofl inconclusive, Fluorescein autfl 4.1e-05M
C=C[C@@H]1CN2CC[C@H]1C[C@H]2[C@@H](O)c1ccnc2ccccc12	none
N[C@@H](Cc1cc(Br)c(O)c(Br)c1)C(=O)O	none
N[C@H](Cc1ccc2oc3cc(=O)c4ccccc4c-3nc2c1)C(=O)O	Rhodamine fluor 1.2e-08M, A488 autofl 3.9e-08M, TexasRed autofl 4.7e-08M, Fluorescein autfl 8.5e-07M, Resorufin autofl inconclusive
COc1cccc2c1C(=O)c1c(O)c3c(c(O)c1C2=O)C[C@](O)(/C(C)=N\O)C[C@@H]3O[C@H]1C[C@H](N)[C@@H](O)[C@H](C)O1	Rhodamine fluor 3e-08M, A488 autofl inconclusive, TexasRed autofl 1.9e-08M, Fluorescein autfl 7.6e-08M, Resorufin autofl 1.7e-08M
CN1C[C@H](CO)C=C2c3cccc4[nH]cc(c34)C[C@@H]21	Fluorescein autfl 2.7e-08M
CC(C)[C@@]1(NC(=O)[C@@H]2C=C3c4cccc5[nH]cc(c45)C[C@@H]3N(C)C2)O[C@]2(O)[C@H]3CCCN3C(=O)[C@H](Cc3ccccc3)N2C1=O	A488 autofl inconclusive, Fluorescein autfl 2.9e-08M
CN1C[C@H](C(=O)N[C@@]2(C)O[C@@]3(O)[C@H]4CCCN4C(=O)[C@@H](Cc4ccccc4)N3C2=O)C=C2c3cccc4[nH]cc(c34)C[C@@H]21	Fluorescein autfl 1.8e-08M
C[C@@H](CO)NC(=O)[C@H]1C=C2c3cccc4[nH]cc(c34)C[C@H]2N(C)C1	Fluorescein autfl inconclusive
COc1cc2c(cc1O)CCN[C@H]2C	none
CCC(=NC1CCN(Cc2ccccc2)CC1)c1c(O)[nH]c(=O)[nH]c1=O	none
CC(C)(C)[C@@]1(O)C[C@@H]2OC(=O)C[C@@]23C(=O)O[C@H]2OC(=O)[C@@H](O)[C@]231	none
CN1CC=C2C(C#N)=C(N)C(C#N)(C#N)C(c3ccncc3)C2C1 (stereo not given)	A488 autofl inconclusive, TexasRed autofl inconclusive, Fluorescein autfl 4.2e-08M
